Data from PMC7819943, “Rice protein-binding microarrays: a tool to detect cis-acting elements near promoter regions in rice”.
In all, about 35,000 sequences were measured (“fluorescence intensity (a.u.)”: median about 10,000, highest 2% from about 52,000 on). The full list was thinned out, with the highest values kept by preference.

Target: T1, OsWOX13 (Oryza sativa, UniProt Q5QMM3 1-267)
T1 sequence: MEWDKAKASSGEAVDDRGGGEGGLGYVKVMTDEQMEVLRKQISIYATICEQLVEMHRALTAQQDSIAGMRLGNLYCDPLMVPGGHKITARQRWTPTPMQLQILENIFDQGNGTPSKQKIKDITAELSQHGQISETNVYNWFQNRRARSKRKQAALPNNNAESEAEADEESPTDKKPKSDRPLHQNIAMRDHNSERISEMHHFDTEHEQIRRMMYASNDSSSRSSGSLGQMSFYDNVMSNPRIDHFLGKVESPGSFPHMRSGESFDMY
Test: protein-binding microarray (RPBM); PBS, 2% BSA, 51.3 ng/ul salmon testes DNA, 50 uM zinc acetate, 200 nM TF, 25 C, 1 h; high values mean tight binding
Conditions: protein: recombinant; tags: N-terminal polyhistidine and DsRed monomer fusion (pET32a); label: CyDye5-dUTP incorporated in the synthesized complementary strand; 3' TTTTT single-stranded linker to array surface; dsDNA, one strand shown
Outline: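 The binding signal for each feature is its fluorescence intensity in arbitrary units. An Axon 4000B scanner was used to read a custom Agilent array that had been made double-stranded with Cy5-dUTP primer extension, blocked with 2% BSA, incubated at 25 °C for 1 h with 200 nM protein in PBS, 2% BSA, salmon testes DNA and 50 µM zinc acetate, and washed. The protein was an N-terminal polyhistidine–DsRed transcription factor fusion from E. coli BL21-CodonPlus, purified on Ni–NTA.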

Sequence | binding signal
CAACTATTATATAAATTGGCTATTATATTAGCTATAGATGCGGAGTCACCTAGTGCAG | 11400 fluorescence intensity (a.u.)
GGGCTGTTTAGTTTTGGATTGATTGAGCAATGTAATATAACGGAGTCACCTAGTGCAG | 22200 fluorescence intensity (a.u.)
GAGGGCAAGGCCCAGGGAAGCATATCTTGATAGTCGATATCGGAGTCACCTAGTGCAG | 65500 fluorescence intensity (a.u.)
TTTAACATTTCCCCTTATAATTTTACCAAATCACTATGTTCGGAGTCACCTAGTGCAG | 4600 fluorescence intensity (a.u.)
AATGATTAGAATTTGGTAAAGTAGAGGACAAAGATAAAATCGGAGTCACCTAGTGCAG | 7910 fluorescence intensity (a.u.)
ACATCATTGACATAATATGATTTAACAACAAACAATTTAGCGGAGTCACCTAGTGCAG | 34800 fluorescence intensity (a.u.)
CATATGACCAGTTTAACTGCCATCATGCAGACACACAGGACGGAGTCACCTAGTGCAG | 3410 fluorescence intensity (a.u.)
GCTTTCAATAAAACTTCATTAATTGAGGCTAAAATGTTACCGGAGTCACCTAGTGCAG | 5100 fluorescence intensity (a.u.)
ATTCTGATTGGCAAGTTGGTTATTCCTTTTCTGATTGGTTCGGAGTCACCTAGTGCAG | 60700 fluorescence intensity (a.u.)
ATGGATTAATTAGGCTCAAAAGATTTGTCTCACTATTTCCCGGAGTCACCTAGTGCAG | 13500 fluorescence intensity (a.u.)
AAGAGATTGGAATCGGGCGTACCGGAGAACTTTGGAGATGCGGAGTCACCTAGTGCAG | 12100 fluorescence intensity (a.u.)
AATAATTGAATATATTTTCATAATAAATGTGTGTTGAGTTCGGAGTCACCTAGTGCAG | 38400 fluorescence intensity (a.u.)
TAATTTTCTGAGTGATCAAATAATTGACCATAATTTTCCACGGAGTCACCTAGTGCAG | 8420 fluorescence intensity (a.u.)
AAATCCCACTCCAATCACCACCACCTCTTCTCCAATTCCACGGAGTCACCTAGTGCAG | 3840 fluorescence intensity (a.u.)
GTGTCGCCAGTGATTGCAGTTTCAGTTCGAAATTTCTCTACGGAGTCACCTAGTGCAG | 9490 fluorescence intensity (a.u.)
TTATTACAATTTAATTATATTTTAATTATTCTAAAAGCTTCGGAGTCACCTAGTGCAG | 20200 fluorescence intensity (a.u.)
ACTTTTCTATTTAATTTTATCTATTTTCTTAATAACTATGCGGAGTCACCTAGTGCAG | 4340 fluorescence intensity (a.u.)
TAGTTTGTGATTGATTTGTCGACATCTGGAGGCGTCATGCCGGAGTCACCTAGTGCAG | 58400 fluorescence intensity (a.u.)
CGCTTAATGACTTCACTTTGTCCTCGGATGATTTGCGTCCCGGAGTCACCTAGTGCAG | 11700 fluorescence intensity (a.u.)
ATCAATTCAAATTTAAATTTTGATGAAACTCTTCGAAATCCGGAGTCACCTAGTGCAG | 14400 fluorescence intensity (a.u.)
TAAACTGATATAAGTGCCTAAATTTGGATTGAGGGTGGTGCGGAGTCACCTAGTGCAG | 8300 fluorescence intensity (a.u.)
CAGCCGGATTGATTGCGTAGCTGTGTGCAAGGCTGGGCGACGGAGTCACCTAGTGCAG | 35900 fluorescence intensity (a.u.)
GCTCTAAGGGTGGGTTTTGATGGGAGGTTTTGGATGGATACGGAGTCACCTAGTGCAG | 6370 fluorescence intensity (a.u.)
CATTCTAATTAGCAATGGTCACCACGAATGATTAATGTAGCGGAGTCACCTAGTGCAG | 28200 fluorescence intensity (a.u.)

Sequence | binding signal
GATGAAACATATATTGACTGTAACATGTAGATTACATGATCGGAGTCACCTAGTGCAG | 6110 fluorescence intensity (a.u.)
TAAAACTATTTAATTACCAAACTATTCACGTGATGAGATGCGGAGTCACCTAGTGCAG | 14900 fluorescence intensity (a.u.)
ATTGATTGATCAAGACTGCATGGCAATACTCGACGTGCTGCGGAGTCACCTAGTGCAG | 64800 fluorescence intensity (a.u.)
TTAATTACTATCATTAGTGTTAAGTATATATTAACTAATGCGGAGTCACCTAGTGCAG | 25900 fluorescence intensity (a.u.)
AGTTATTGATAACATAAGCCTTAAAAGTTCGCCCTAACCTCGGAGTCACCTAGTGCAG | 4600 fluorescence intensity (a.u.)
GTATAATTGACAGATGAATTTCACGCAAGAGTATATTGAGCGGAGTCACCTAGTGCAG | 55900 fluorescence intensity (a.u.)
ATGTGAAATTGAATGCAGTAGTATGCACATGAAACTTGGGCGGAGTCACCTAGTGCAG | 11300 fluorescence intensity (a.u.)
TGGCAATGATTTATACTTCAATCATAATTGTTTGCTTAGGCGGAGTCACCTAGTGCAG | 24000 fluorescence intensity (a.u.)
GAAATAGATTAATTATAGCTAAAACATTTTCTCGACCTTGCGGAGTCACCTAGTGCAG | 52800 fluorescence intensity (a.u.)
AGAAATTGAACGTGATTAACGGGGAGGGCACTAGTGAGGCCGGAGTCACCTAGTGCAG | 53000 fluorescence intensity (a.u.)
TTCTGATTAGTTACAACTTGAGTTCACTATTGTCATGATACGGAGTCACCTAGTGCAG | 37200 fluorescence intensity (a.u.)
TATGATTCTTTTCTAAAAGATTGATACGACATATCAATATCGGAGTCACCTAGTGCAG | 5300 fluorescence intensity (a.u.)
AATTTACGATTGATTATTCATTCAGTGAGGCGCATGCGGTCGGAGTCACCTAGTGCAG | 32700 fluorescence intensity (a.u.)
GGATAATGATTTGACATTGATTGCGGTCTCGTTATTTTCTCGGAGTCACCTAGTGCAG | 59500 fluorescence intensity (a.u.)
GATTTTGATAGGAATGTAAGTATAAAACAGAGGATTGTAACGGAGTCACCTAGTGCAG | 3360 fluorescence intensity (a.u.)
GGTGATTGCATTTGATTGGGTGGAAAAGGTTTGATTTTGTCGGAGTCACCTAGTGCAG | 64900 fluorescence intensity (a.u.)
CCAAATGATTAATTTGGAGGACTTATTTGGACGTTTTGAACGGAGTCACCTAGTGCAG | 42300 fluorescence intensity (a.u.)
ATGTCATTTTAAAGTTTAATTAATTAGATAATTACCTTCTCGGAGTCACCTAGTGCAG | 17500 fluorescence intensity (a.u.)
CACCAATCACATTAATATGATAATTCATTCACCTACCTCGCGGAGTCACCTAGTGCAG | 39700 fluorescence intensity (a.u.)
TTTAATTAATTTGTTAAATTTTCTGATCGGAATGAGCGGTCGGAGTCACCTAGTGCAG | 63700 fluorescence intensity (a.u.)
CTTTAAACAGTTTGAGTGAATTTAGGGGTACATATTTCTGCGGAGTCACCTAGTGCAG | 6070 fluorescence intensity (a.u.)
CACTATCTGATCCTAATTACACACTGATGCAGGGGTAAATCGGAGTCACCTAGTGCAG | 3790 fluorescence intensity (a.u.)
AAGCAAATCTCTAGATAGATAGATAGATGGATGGATGGATCGGAGTCACCTAGTGCAG | 10800 fluorescence intensity (a.u.)
